The values that follow come from the supplement of paper PMC8975748.

Molecules are shown by their SMILES. Counter-ions that a name gives are not always drawn.

This assay has as its system Saccharomyces cerevisiae BY4741 SeMeCo community. The assay can be described thus: z-score of subpopulation abundance vs DMSO median, subpopulation auxotrophic for HUM; higher = larger share of this subpopulation than in DMSO controls. The conditions noted are these: 10 µM; 24 h; SM minimal medium; subpopulation (auxotrophy): HUM. As for the experimental part:
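Fluorescent four-plasmid SeMeCo (self-establishing metabolically cooperating S. cerevisiae BY4741 community; plasmids pH-mRuby2, pL-mWasabi, pU-eCFP, pM-TagRFP657) was grown 24 h in minimal SM medium with each Selleck FDA-approved drug at 10 µM in 384-well plates. Cells were fixed and imaged by high-content confocal microscopy. For each auxotrophic subpopulation (and the prototroph), a z-score gives the deviation from the DMSO vehicle-control population median.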
On to `C[C@@H](O)[C@H]1C(=O)N2C(C(=O)O)=C(S[C@@H]3CN[C@H](CNS(N)(=O)=O)C3)[C@H](C)[C@H]12` [Doripenem Hydrate], for which the “z-score of subpopulation abundance” value is -0.79. Under `CCN1CCCC1CNC(=O)c1cc(S(N)(=O)=O)ccc1OC` (stereo not given) [Sulpiride] stands -0.68; under `Cc1nccn1CC1CCc2c(c3ccccc3n2C)C1=O` (stereo not given) [Ondansetron Hydrochloride Dihydrate], 0.55; under `Cc1cc(-n2c(=O)[nH]c(=O)n(C)c2=O)ccc1Oc1ccc(SC(F)(F)F)cc1` [Toltrazuril], -0.45. As for `CCN[C@@H]1C[C@H](N)[C@@H](O[C@H]2OC(CN)=CC[C@H]2N)[C@H](O)[C@H]1O[C@H]1OC[C@](C)(O)[C@H](NC)[C@H]1O` [Netilmicin Sulfate], the figure is 0.71. Under `C=CCCCCCCCCC(=O)[O-].C=CCCCCCCCCC(=O)[O-].[Zn+2]` [Zinc Undecylenate] stands -0.02; under `O=C1CN(/N=C/c2ccc([N+](=O)[O-])o2)C(=O)N1` [Nitrofurantoin], -0.82. Regarding `O=C(O)CCCCCCCC(=O)O` [Azelaic acid], the “z-score of subpopulation abundance” value is 0.47. As for `Nc1ccc2cc3ccc(N)cc3nc2c1` [Proflavine], the figure is -4.57; as for `CCc1cc(C(N)=S)ccn1` [Ethionamide], -0.25. Under `O=C(NCCN1CCOCC1)c1ccc(Cl)cc1` stands -1.26.

As for `CC(=O)OC1CC2(C)C(CC(O)C3C4(C)CCC(O)C(C)C4CCC32C)C1=C(CCC=C(C)C)C(=O)O` (stereo not given) [Fusidine], the “z-score of subpopulation abundance” value amounted to 0.82. Under `Cc1cc(NS(=O)(=O)c2ccc(N)cc2)nc(C)n1` [sulfaisodimidine] stands -0.19.

Regarding `COc1ccnc(C[S+]([O-])c2nc3cc(-n4cccc4)ccc3[nH]2)c1C` (stereo not given) [Ilaprazole sodium], the “z-score of subpopulation abundance” value worked out at 0.43. Under `O=C(O)c1ccccc1O` [Salicylic acid] stands -1.03; under `CC(=O)O[C@H]1C[C@@]2(C)[C@@H](C[C@@H](O)[C@H]3[C@@]4(C)CC[C@@H](O)[C@@H](C)[C@@H]4CC[C@@]32C)/C1=C(\CCC=C(C)C)C(=O)O` [Fusidate Sodium], 1.17; under `CC1(C)S[C@@H]2[C@H](NC(=O)Cc3ccccc3)C(=O)N2[C@H]1C(=O)O.CCN(CC)CCOC(=O)c1ccc(N)cc1` [Penicillin G Procaine], 0.86. As for `CCOc1cc(N)c([N+](=O)[O-])cc1C(=O)NC1CCN(CC2CC=CCC2)CC1` (stereo not given) [Cinitapride Hydrogen Tartrate], the figure is 1.26. Under `Cc1ccnc(NS(=O)(=O)c2ccc(N)cc2)n1` [Sulfamerazine] stands 0.76. In the case of `CC1=CC[C@@](O)(C(C)C)CC1` [Terpinen-4-ol], the “z-score of subpopulation abundance” value was -0.35.

For the molecule `CC(C)(C)C(=O)C(Oc1ccc(Cl)cc1)n1ccnc1` (stereo not given) [Climbazole], the “z-score of subpopulation abundance” value came out at 9.71.

Turning to `CO/N=C(\C(=O)N[C@@H]1C(=O)N2C(C(=O)OC(C)OC(C)=O)=C(COC(N)=O)CS[C@H]12)c1ccco1` (stereo not given in full) [Cefuroxime axetil], the “z-score of subpopulation abundance” value was determined as 0.05. Under `CCOC(=O)C1=C[C@@H](OC(CC)CC)[C@H](NC(C)=O)[C@@H](N)C1` [Oseltamivir Phosphate] stands -1.09.

On to `Fc1ccc([C@@H]2CCNC[C@H]2COc2ccc3c(c2)OCO3)cc1` [Paroxetine mesylate], for which the “z-score of subpopulation abundance” value was -0.17. Under `C[C@@H]1[C@H](O)[C@@H](C)/C=C/C=C/C=C/C=C/C=C/C=C/C=C/[C@H](O[C@@H]2O[C@H](C)[C@@H](O)[C@H](N)[C@@H]2O)C[C@@H]2O[C@](O)(C[C@@H](O)C[C@@H](O)[C@H](O)CC[C@@H](O)C[C@@H](O)CC(=O)O[C@H]1C)C[C@H](O)[C@H]2C(=O)O` [Amphotericin B] stands 75.7. As for `C[C@H](NCc1ccc(OCc2cccc(F)c2)cc1)C(N)=O` [Safinamide Mesylate], the figure is 0.75; as for `O=C(O)CCC(=O)c1ccc(-c2ccccc2)cc1` [Fenbufen], 0.23. Regarding `CC[C@H]1OC(=O)[C@H](C)[C@@H](O[C@H]2C[C@@](C)(OC)[C@@H](O)[C@H](C)O2)[C@H](C)[C@@H](O[C@@H]2O[C@H](C)C[C@H](N(C)C)[C@H]2O)[C@](C)(O)C[C@@H](C)C(=O)[C@H](C)[C@H]2OC(=O)O[C@@]21C` [Erythromycin Cyclocarbonate], the “z-score of subpopulation abundance” value stood at 0.96. As for `OCCOc1ccc(/C(=C(/CCCl)c2ccccc2)c2ccccc2)cc1` [Ospemifene], the figure is -0.62; as for `CCOC(=O)C1=C[C@]2(CC)CCCN3CCc4c(n1c1ccccc41)[C@@H]32` [Vinpocetine], 0.65.

For the molecule `Cc1cccc(C)c1OCC(C)N` (stereo not given) [Mexiletine HCl], the “z-score of subpopulation abundance” value was -0.49. `O=C(c1ccc(OCCN2CCCCC2)cc1)c1c(-c2ccc(O)cc2)sc2cc(O)ccc12` [Raloxifene HCl]: the “z-score of subpopulation abundance” value came to 0.06. With `CCc1c(C)[nH]c2c1C(=O)C(CN1CCOCC1)CC2` (stereo not given) [Molindone hydrochloride], the “z-score of subpopulation abundance” value was -0.76.

Regarding `N[C@@H]1CCCCN(c2c(F)cc3c(=O)c(C(=O)O)cn(C4CC4)c3c2Cl)C1` [Besifloxacin HCl], the “z-score of subpopulation abundance” value was -0.3.

Turning to `O=C(O)c1cn(C2CC2)c2cc(N3CCNCC3)c(F)cc2c1=O` [Ciprofloxacin hydrochloride hydrate], the “z-score of subpopulation abundance” value came out at 0.96. As for `CC(=O)N1CCN(c2ccc(OCC3COC(Cn4ccnc4)(c4ccc(Cl)cc4Cl)O3)cc2)CC1` (stereo not given) [Ketoconazole], the figure is 0.03. On to `CC(N)C12CC3CC(CC(C3)C1)C2` (stereo not given) [Rimantadine], for which the “z-score of subpopulation abundance” value is 0.67.

For `OC(CCCN1CCCCC1)(c1ccccc1)c1ccccc1` [Diphenidol HCl], the “z-score of subpopulation abundance” value came to 0.78.

Turning to `Cc1ccccc1OCC(O)CO` (stereo not given) [Mephenesin], the “z-score of subpopulation abundance” value was -0.77. Consider `Cc1ncc([N+](=O)[O-])n1CCO` [Metronidazole], for which the “z-score of subpopulation abundance” value is 0.09.
